Assay results as given in PubChem BioAssay (NCATS).
Values joined by “and” are separate entries in the source; they are usually repeats but may differ in a detail not shown here. Equal values may be shown once. Results filed as inconclusive are left out. Where a structure was tested more than once in an assay, its records may differ in their call. Active and inactive are the calls of the source. Unless noted, the call rests on the fitted dose curve; in most records, active means well fitted curve in the direction sought with a large enough effect; inconclusive means small, poorly fitted or top-dose-only effect, or another doubt; inactive means no such curve, though single readings can be large; an effect the other way counts as inactive or inconclusive.

Legend:
[1] = qHTS assay for small molecule activators of the p53 signaling pathway (AID 651743; active means well fitted activation curve with a large enough effect in the signal ratio, not every such curve was filed as active; the % refers to the signal ratio; further: series mostly up to about 92 µM; % of control where 0% means no effect); settings: HCT-116 p53RE-bla, beta-lactamase FRET ratio, 16 h; activation: stronger effect = higher value
Summary of the method: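 Screen for p53 pathway agonists uses stably transfected p53RE-bla HCT-116 cells, 4,000 per well, treated 16 h at 37 C with compounds in DMSO.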

[2] = qHTS assay for small molecule disruptors of the mitochondrial membrane potential - 1 hr assay (AID 651754; calls by dose curve; further: on the % scale 0 is the no-effect control and ±100 the full control effect; nearly all actives have a fitted effect of over 35% in size)
Summary of the method: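 HepG2 cells, attached overnight at 37C, were exposed to compound or DMSO vehicle for 1 hr at 37C, 5% CO2, then stained with Mito-MPS dye for 30 min. Red aggregate versus green monomer fluorescence reports membrane potential.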

[3] = qHTS assay for small molecule disruptors of the mitochondrial membrane potential - 5 hr assay (AID 651755; calls by dose curve; further: on the % scale 0 is the no-effect control and ±100 the full control effect; nearly all actives have a fitted effect of over 40% in size)
Summary of the method: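 HepG2, 2,000 cells/well, overnight attach; cpd or DMSO 5 hr, 37C/5% CO2; Mito-MPS 30 min 37C; fluor 490/535 + 540/590 nm.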

[4] = qHTS assay to identify small molecules that stimulate interleukin-8 (IL-8) secretion (AID 651758; active means well fitted activation curve with a large enough effect in the signal ratio; the % refers to the signal ratio; further: potency means the concentration at half of the fitted maximal effect; on activation: 0% is about no effect)
Summary of the method: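 Secreted IL-8 measured by TR-FRET sandwich (cryptate and XL665 antibodies) from THP-1 cells exposed to compound overnight (16 hrs, 37 C).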

[5] = qHTS assay for environmental chemicals that activate the Aryl hydrocarbon Receptor (AhR) signaling pathway (AID 651777); settings: 1A2-DRE human hepatoma cells, luciferase, 24 h; activation: stronger effect = higher value; further: % of control where 0% means no effect; nearly all actives have a fitted effect of over 15% in size
Summary of the method: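 Human hepatoma 1A2-DRE cells stably carrying a DRE/CYP1A2 promoter–luciferase reporter, 1,200 cells/well, exposed to compound 24 hr at 37 C. Luciferase read by One-Glo luminescence after 30 min at room temperature; increased signal marks AhR activation.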

[6] = molecular target: Peroxisome proliferator-activated receptor alpha (Homo sapiens) (UniProt Q07869); experiment: qHTS assay for small molecule agonists of the peroxisome proliferator-activated receptor alpha (PPARalpha) signaling pathway (AID 651778); settings: PathHunter PPARalpha complementation, chemiluminescence, 6 h; stronger effect = higher value; further: % of control where 0% means no effect
Summary of the method: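 Chemiluminescence from complemented enzyme reported PPARalpha activation in cells after 6 hr of compound treatment at 37 C. The detection reagent was incubated for 60 min at room temperature, and compounds were scored as agonists.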

[7] = molecular target: Nuclear receptor ROR-gamma (Homo sapiens) (UniProt P51449); experiment: qHTS assay for small molecule antagonists of the retinoid-related orphan receptor gamma (ROR-gamma) signaling pathway (AID 651802); further: nearly all actives have a fitted effect of over 60% in size; further: potency means the concentration at half of the fitted maximal effect
Summary of the method: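 CHO cells carrying TET-inducible ROR-gamma and an ROR response element–luciferase reporter were exposed to compound, then induced with doxycycline. After 16hr at 37C, luminescence was read; lower signal indicates antagonism.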

[8] = qHTS assay for small molecule agonists of the antioxidant response element (ARE) signaling pathway measured by Nrf2-dependant transcriptional activity (AID 720636; active means well fitted curve in the direction sought with a large enough effect in the repeat runs; an effect the other way counts as inactive or inconclusive; further: % of control where 0% means no effect)
Summary of the method: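 ARE-luc HepG2 cells carrying an Nrf2-responsive luciferase reporter, in medium with 1% dialyzed FBS, exposed to compound for 16 hr at 37 C, 5% CO2. Luminescence read 30 min after ONE-Glo addition.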

[9] = qHTS assay for small molecule antagonists of the retinoid-related orphan receptor gamma (ROR-gamma) signaling pathway - cell viability counter screen (AID 720652; active means well fitted curve in the direction sought with a large enough effect in the repeat runs; an effect the other way counts as inactive or inconclusive;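 further: series mostly up to about 92 µM; compound exposure lasted 16 hr before ATP read; on the % scale 0 is the no-effect control and ±100 the full control effect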)
Summary of the method: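 Counter screen in CHO cells carrying TET-inducible ROR-gamma and an ROR response element-luciferase reporter; cells plated 5 hr, compound pinned, doxycycline added, then 16 hr at 37 C. Viability read as intracellular ATP by CellTiter-Glo luminescence.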

[10] = qHTS assay for small molecule agonists of the antioxidant response element (ARE) signaling pathway measured by Nrf2-dependant transcriptional activity - cell viability counter screen (AID 720653; active means well fitted curve in the direction sought with a large enough effect in the repeat runs; an effect the other way counts as inactive or inconclusive; further: on the % scale 0 is the no-effect control and ±100 the full control effect); settings: ARE-bla HepG2 viability, CellTiter-Glo ATP luminescence, 16 h; max response: stronger effect = lower value
Summary of the method: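 Cytotoxicity counter screen: intracellular ATP quantified by CellTiter-Glo luminescence in the same ARE-bla HepG2 plates, after 16 h compound exposure and a 2 h beta-lactamase substrate step.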

[11] = qHTS assay for cell viability of HEK293 cells (AID 743288); settings: ATP luminescence (CellTiter-Glo), 18 h; max response: stronger effect = lower value; further: on the % scale 0 is the no-effect control and ±100 the full control effect; nearly all actives have a fitted effect of over 50% in size
Summary of the method: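 Parental HEK293 cells were seeded at 2,000 cells/well, rested at least 5 h at 37 C, then exposed to compounds in DMSO for 18 h at 37 C. Viability was read as ATP-dependent luciferase luminescence after 30 min at room temperature.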

[12] = qHTS assay for small molecule activators of the nuclear factor-kappa B (NF-kB) signaling pathway (AID 651749; active means well fitted activation curve with a large enough effect in the signal ratio; the % refers to the signal ratio; further: series mostly up to about 77 µM; % of control where 0% means no effect); settings: NF-kB-bla ME-180 cells, beta-lactamase FRET ratio, 16 h; stronger effect = higher value
Summary of the method: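 Stably transfected ME-180 line; NF-kB response element upstream of beta-lactamase. Treatment: compound or DMSO, 16 hr. Detection: fluorescent FRET substrate.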

[13] = molecular target: Arylsulfatase A (Homo sapiens) (UniProt P15289); experiment: qHTS screen for enhancers of Arylsulfatase A (ASA1): LOPAC Validation Assay (AID 720538)
Summary of the method: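 SV40-transformed skin fibroblasts from an MLD patient (ASA-I179S) were treated with compounds for 48h at 37 degree C, then lysed with 0.5mM pNCS final substrate for 14h at room temperature; NaOH stop, fluorescence read (Ex=525 nm; Em=598 nm).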

[14] = qHTS for compounds that reverse cellular toxicity of Amyloid beta (A-beta) peptide in yeast: LOPAC Validation Assay (AID 720559);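 further: plate controls were DMSO for no effect and equimolar ferric chloride plus clioquinol rescue for full effect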
Summary of the method: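 Yeast cells expressing toxic A-beta were combined with pinned compounds in growth medium and incubated 48 hr at 30 C. Growth was read as absorbance at 600 nm and normalized to DMSO and to an equimolar FeCl3/clioquinol positive control.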

[15] = qHTS for Activators of Parkin Expression: LOPAC Validation Assay (NLuc Reporter) (AID 720572;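 further: 0% = DMSO and 100% = positive control compound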)
Summary of the method: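 Parkin promoter-driven FLuc/NLuc neuronal reporter cells; 24 h plating, 7-pt dose response, 24 h at 37 C/5% CO2; FLuc then NanoLuc reagent, 10 min each, luminescence; DMSO/positive control normalized.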

[16] = qHTS for Activators of Parkin Expression: LOPAC Validation Assay (FLuc Reporter) (AID 720573;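 further: 0% = DMSO and 100% = positive control compounds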)
Summary of the method: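 Neuronal cell line stably carrying FLuc/NLuc coincidence reporter under Parkin promoter; cells plated 24 h, then compounds added in 7-point dose response for 24 h at 37 C. FLuc luminescence read; normalized to DMSO and positive control (100%).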

[17] = molecular target: T1, Hexokinase-4 (Homo sapiens) + Glucokinase regulatory protein (Homo sapiens) (UniProt P35557+Q14397); experiment: qHTS assay for inhibitors of recombinant human GCK-GKRP interaction: Diaphorase-coupled assay (AID 743205)
Summary of the method: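 GST-GCK (10 nM) with FLAG-GKRP (10 nM), 5 mM glucose and 0.4 mM ATP in pH 7.6 Hepes; compounds preincubated 20 min with substrate. G6PDH/diaphorase coupling converts resazurin to resorufin, read kinetically (ex 525/em 590 nm) for 30 min.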

[18] = molecular target: T1, Hexokinase-4 (Homo sapiens) + Glucokinase regulatory protein (Homo sapiens); experiment: qHTS assay for inhibitors of recombinant human GCK-GKRP interaction: ADP-Glo assay (AID 743206);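 further: plate controls were DMSO plus enzyme for no effect and no enzyme for full effect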
Summary of the method: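 GST-GCK and FLAG-GKRP (15 nM each in the dispensed mix, with 2 uM S6P) react with 0.4 mM ATP and 5 mM glucose (final) in Hepes pH 7.6 for 60 min at room temperature. ADP is measured by ADP-Glo luminescence.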

[19] = molecular target: T1, Hexokinase-4 (Homo sapiens) + Glucokinase regulatory protein (Homo sapiens); experiment: qHTS assay for inhibitors of recombinant human GCK-GKRP interaction: HTRF assay (AID 743207);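 further: 0% = DMSO with GCK present and -100% = DMSO wells lacking GCK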
Summary of the method: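 GST-GCK and FLAG-GKRP (5 nM each) were combined with 2 uM S6P in pH 7.1 Hepes/MgCl2/KCl/DTT buffer, then compound and anti-FLAG XL665/anti-GST K antibodies were added. After 60 min at room temperature, HTRF 665/615 nm emission was read.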

[20] = qHTS Assay for Identifying Gametocytocidal Compounds (AID 743244); further: potency means the concentration at half of the fitted maximal effect;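 on max response: on the % scale 0 is the no-effect control and ±100 the full control effect; actives lower the fluorescent signal which means gametocytes are killed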; settings: P. falciparum 3D7 stage III-V gametocytes, alamarBlue, 72 h; max response: stronger effect = lower value
Summary of the method: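 A resazurin-based viability read-out was applied to mature P. falciparum gametocytes: 72 h compound treatment, then 24 h dye incubation, with falling fluorescence signalling gametocytocidal effect.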

Sequence of Nuclear receptor ROR-gamma (Homo sapiens) (P51449 whole entry, looked up): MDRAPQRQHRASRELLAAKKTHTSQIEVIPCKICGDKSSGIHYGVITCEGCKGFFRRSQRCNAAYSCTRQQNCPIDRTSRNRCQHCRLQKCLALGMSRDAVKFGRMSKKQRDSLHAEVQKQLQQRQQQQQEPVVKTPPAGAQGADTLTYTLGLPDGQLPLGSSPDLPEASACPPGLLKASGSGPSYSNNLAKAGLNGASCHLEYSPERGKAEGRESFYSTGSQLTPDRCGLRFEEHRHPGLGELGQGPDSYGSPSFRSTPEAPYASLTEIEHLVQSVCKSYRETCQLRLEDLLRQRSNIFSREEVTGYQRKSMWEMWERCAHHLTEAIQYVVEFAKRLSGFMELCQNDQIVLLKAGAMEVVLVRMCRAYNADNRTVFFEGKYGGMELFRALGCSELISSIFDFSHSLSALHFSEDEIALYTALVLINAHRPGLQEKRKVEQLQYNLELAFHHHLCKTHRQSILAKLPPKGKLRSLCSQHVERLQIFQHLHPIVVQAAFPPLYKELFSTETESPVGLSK
T1 sequence (P35557 whole entry, looked up): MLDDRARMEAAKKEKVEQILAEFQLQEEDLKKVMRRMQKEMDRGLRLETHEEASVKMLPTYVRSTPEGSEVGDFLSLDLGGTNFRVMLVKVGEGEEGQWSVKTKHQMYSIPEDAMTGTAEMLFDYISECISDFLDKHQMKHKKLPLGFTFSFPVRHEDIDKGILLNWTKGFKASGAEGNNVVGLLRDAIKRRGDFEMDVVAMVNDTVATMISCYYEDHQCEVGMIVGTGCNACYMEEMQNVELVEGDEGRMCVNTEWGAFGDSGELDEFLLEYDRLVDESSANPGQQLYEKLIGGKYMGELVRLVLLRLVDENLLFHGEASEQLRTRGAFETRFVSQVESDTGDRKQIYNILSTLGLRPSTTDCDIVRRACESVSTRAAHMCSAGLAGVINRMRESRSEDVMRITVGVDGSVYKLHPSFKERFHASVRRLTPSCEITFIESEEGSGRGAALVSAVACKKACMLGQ
T1 sequence (Q14397 whole entry, looked up): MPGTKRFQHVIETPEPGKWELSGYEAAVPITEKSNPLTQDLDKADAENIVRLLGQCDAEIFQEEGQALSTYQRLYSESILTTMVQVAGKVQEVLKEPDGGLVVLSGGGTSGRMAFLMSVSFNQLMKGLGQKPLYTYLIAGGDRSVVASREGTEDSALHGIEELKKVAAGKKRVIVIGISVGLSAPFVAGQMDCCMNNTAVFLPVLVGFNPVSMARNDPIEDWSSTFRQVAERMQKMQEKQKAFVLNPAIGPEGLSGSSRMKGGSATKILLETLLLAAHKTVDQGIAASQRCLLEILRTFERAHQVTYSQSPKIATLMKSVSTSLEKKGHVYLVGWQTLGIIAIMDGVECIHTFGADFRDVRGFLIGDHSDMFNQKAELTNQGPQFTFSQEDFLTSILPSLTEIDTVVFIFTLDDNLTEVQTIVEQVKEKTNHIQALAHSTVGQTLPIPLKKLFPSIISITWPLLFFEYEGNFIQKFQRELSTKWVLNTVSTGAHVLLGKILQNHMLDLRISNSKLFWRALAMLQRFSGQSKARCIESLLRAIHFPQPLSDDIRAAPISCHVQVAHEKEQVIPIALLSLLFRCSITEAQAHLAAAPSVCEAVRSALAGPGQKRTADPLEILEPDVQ
Sequence of Arylsulfatase A (Homo sapiens) (P15289 whole entry, looked up): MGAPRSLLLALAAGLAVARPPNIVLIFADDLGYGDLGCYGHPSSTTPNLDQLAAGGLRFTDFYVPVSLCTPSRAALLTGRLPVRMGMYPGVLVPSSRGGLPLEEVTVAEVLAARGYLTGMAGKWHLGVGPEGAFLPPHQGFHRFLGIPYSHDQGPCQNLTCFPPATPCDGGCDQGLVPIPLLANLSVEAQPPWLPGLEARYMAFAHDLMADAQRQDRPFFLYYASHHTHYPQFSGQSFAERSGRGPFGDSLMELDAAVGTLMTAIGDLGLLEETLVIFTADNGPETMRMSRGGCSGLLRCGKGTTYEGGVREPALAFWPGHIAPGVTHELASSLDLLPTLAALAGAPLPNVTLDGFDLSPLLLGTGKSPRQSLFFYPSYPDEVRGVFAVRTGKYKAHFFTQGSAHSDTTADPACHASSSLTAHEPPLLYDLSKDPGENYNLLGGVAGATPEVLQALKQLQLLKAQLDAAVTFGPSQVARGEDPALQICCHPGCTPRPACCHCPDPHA
Sequence of Peroxisome proliferator-activated receptor alpha (Homo sapiens) (Q07869 whole entry, looked up): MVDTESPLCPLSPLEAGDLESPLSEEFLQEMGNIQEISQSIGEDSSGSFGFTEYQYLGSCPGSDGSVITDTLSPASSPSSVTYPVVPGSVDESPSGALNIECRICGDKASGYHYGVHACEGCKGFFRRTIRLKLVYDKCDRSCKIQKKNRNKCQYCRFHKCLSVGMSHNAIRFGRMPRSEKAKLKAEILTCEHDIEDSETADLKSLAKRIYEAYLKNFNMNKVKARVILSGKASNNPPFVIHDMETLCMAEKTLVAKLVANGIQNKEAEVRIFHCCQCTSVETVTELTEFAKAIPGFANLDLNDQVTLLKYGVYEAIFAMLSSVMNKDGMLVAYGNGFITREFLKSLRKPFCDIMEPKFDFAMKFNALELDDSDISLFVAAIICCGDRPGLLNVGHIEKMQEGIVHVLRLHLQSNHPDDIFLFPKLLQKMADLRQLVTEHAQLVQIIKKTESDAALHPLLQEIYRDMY

COc1ccc2c(c1OC)C(=O)OC2C1c2cc3c(cc2CCN1C)OCO3 (stereo not drawn)
inactive: activation [1] -5.72% | Potency [2] | Potency [3] | Potency [4] | activation [5] 0.0911% | max response [6] -0.464% | Potency [7] | Potency [8] | Potency [9] | max response [10] -15.1% | max response [11] -5.26%

O=[N+]([O-])c1ccccc1
inactive: activation [1] 2.6% and -2.69% | activation [12] -0.285% and -0.296% | Potency [2] | Potency [3] | activation [5] -1.49% and 0.199% | max response [6] 0.135% and -4.33% | Potency [7] | Potency [8] | Potency [9] | max response [10] -3.95% and -3.49% | max response [11] -0.844% and 8.43%

O=C(O)c1cc[c]([Hg][Cl])cc1
inactive: activation [1] 10.2% | activation [12] 4.33% | activation [5] -2.48% | max response [6] -9.79% | Potency [13] | outcome [14] | Potency [15] | outcome [16] | max response [10] 8.27% | Potency [17] | outcome [18] | outcome [19] | max response [20] 33.9% | max response [11] -11.9%

ClC=C(Cl)Cl
inactive: activation [1] -0.563% and 7.22% | activation [12] -0.987% and 0.875% | Potency [2] | Potency [3] | activation [5] 3.37% and -2.62% | max response [6] -8.59% and -1.74% | Potency [7] | Potency [8] | Potency [9] | max response [10] -6.12% and -5.8% | max response [20] -0.112% | max response [11] 5.41% and -9.88%

ClC(Cl)(Cl)Cl
inactive: activation [1] -0.523% and 1.98% | activation [12] 2.09% and -0.921% | Potency [2] | Potency [3] | Potency [4] | activation [5] -0.636% and 0.214% | max response [6] -1.24% and -4.01% | Potency [7] | Potency [8] | Potency [9] | max response [10] 14.9% and -6.99% | max response [11] -6.99% and 5.96%

CC(C)(C)c1cc(O)ccc1O
active: Potency [7] 16.8 µM and 29.8 µM | Potency [20] 31.6 µM and 3.55 µM
inactive and 66.8 µM (active): Potency [4]
inactive: activation [1] -3.68% and -3.53% and -5.7% | activation [12] -2.1% and -2.15% and -3.27% | Potency [2] | Potency [3] | activation [5] 12.6% and 10.4% | max response [6] -2.46% and -4.08% and -1.53% | Potency [9] | max response [10] 21.5% and -0.658% and -3.53% | max response [11] -11% and 8.59% and 5.79%

S=C=S
inactive: activation [1] -0.789% | activation [12] -0.146% | Potency [2] | Potency [3] | Potency [4] | activation [5] 0.646% | max response [6] -4.15% | Potency [7] | Potency [8] | Potency [9] | max response [10] -6.45% | max response [20] -5.35% | max response [11] -4.58%

CCCCCCCCOC(=O)c1ccccc1C(=O)OCCCCCCCC
inactive: activation [1] 1.9% and -2.06% | activation [12] -1.07% and -0.62% | Potency [2] | Potency [3] | activation [5] -0.0695% and 0.763% | max response [6] 0.808% and 0.946% | Potency [7] | Potency [8] | max response [10] -5.46% and -4.31% | max response [20] -1.95% | max response [11] -2.74% and -18%

NNC(=O)c1ccc(O)cc1
inactive: Potency [13] | outcome [14] | Potency [15] | outcome [16] | Potency [17] | outcome [18] | outcome [19]

CN(N=O)c1cc(O)ccc1O
inactive: Potency [13] | outcome [14] | Potency [15] | outcome [16] | Potency [17] | outcome [18] | outcome [19]

CCN1C[C@@]2(COC)C3[C@@H](OC)C4[C@@H]1C3([C@@H]1C[C@]3(O)[C@H](OC(=O)c5ccccc5)[C@@H]1[C@]4(OC(C)=O)[C@@H](O)[C@@H]3OC)[C@H](OC)C[C@H]2O
inactive: Potency [13] | outcome [14] | Potency [15] | outcome [16] | Potency [17] | outcome [18] | outcome [19]

C=CCN1C[C@@H](C)N([C@H](c2ccc(C(=O)N(CC)CC)cc2)c2cccc(OC)c2)C[C@@H]1C
inactive: Potency [13] | outcome [14] | Potency [15] | outcome [16] | Potency [17] | outcome [18] | outcome [19]

N#CN
inactive: activation [12] 0.422% | activation [5] 1.29% | max response [6] 0.0862% | Potency [8] | max response [10] -18.5% | max response [20] 10.9% | max response [11] -11.1%

COc1ccc2c(c1)[C@@]13CCCC[C@H]1[C@@H](C2)NCC3
inactive: Potency [13] | outcome [14] | Potency [15] | outcome [16] | Potency [17] | outcome [18] | outcome [19]
